Results filed as inconclusive are left out. The source made the active and inactive calls. Unless noted, calls come from the whole dose curve; as a rule, active = well fitted curve in the direction sought with a large enough effect in the repeat runs; inconclusive = weak or mixed curves; inactive = no such curve, though single readings can be large; an effect the other way counts as inactive or inconclusive.
Tests used:
[1] = qHTS assay to identify small molecule agonists of the sonic hedgehog signaling (Shh) pathway (AID 1259368; calls by dose curve;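 note: NIH/3T3-derived 3T3Gli1-Luc cells carrying a stable Gli1-driven firefly luciferase reporter; series mostly up to about 92 µM; nearly all actives have a fitted effect of over 15% in size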)
Method in brief: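 3T3Gli1-Luc (NIH/3T3 clone, stable Gli1-Luc); 4 hr pre-incubation, then cpd in DMSO 24 hr, 37 C/5% CO2; luciferase reagent 30 min RT; luminescence.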

[2] = qHTS assay to identify small molecule antagonists of the sonic hedgehog signaling (Shh) pathway (AID 1259369; calls by dose curve; note: nearly all actives have a fitted effect of over 45% in size; note: potency is the fitted concentration of half-maximal effect)
Method in brief: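 3T3Gli1-Luc, conditioned-medium-stimulated, 24hr cpd, 37C/5% CO2; Gli1-driven firefly Luc luminescence after 30min RT with luciferase reagent. Cells plated 4hr before cpd.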

[3] = target: Estrogen receptor beta (Homo sapiens) (UniProt Q92731); assay: qHTS assay to identify small molecule agonists of the estrogen receptor beta (ER-beta) signaling pathway (AID 1259377; active = well fitted activation curve with a large enough effect in the signal ratio in the repeat runs, not every such curve was filed as active; the % refers to the signal ratio)
Method in brief: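 A UAS-controlled beta-lactamase reporter in ER-beta-UAS-bla HEK293T cells reports receptor activation. Compounds act for 16 hr at 37C in 2% charcoal-stripped serum, and a FRET substrate is read by fluorescence after 2 hours.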

[4] = target: Estrogen receptor beta (Homo sapiens) (UniProt Q92731); assay: qHTS assay to identify small molecule antagonists of the estrogen receptor beta (ER-beta) signaling pathway (AID 1259378; active = well fitted inhibition curve with a large enough effect in the signal ratio in the repeat runs, not every such curve was filed as active; the % refers to the signal ratio; note: potency is the fitted concentration of half-maximal effect)
Method in brief: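 ER-beta-UAS-bla HEK293T cells in 2% charcoal-stripped FBS medium treated with compound plus 1nM final 17-beta-estradiol for 16 hr at 37C. Beta-lactamase reporter read by FRET substrate fluorescence after 2 hours at room temperature.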

[5] = qHTS assay to identify small molecule agonists of the androgen receptor (AR) signaling pathway in the presence of an antagonist - cell viability counter screen (AID 1259379); note: nearly all actives have a fitted effect of over 25% in size; note: potency is the fitted concentration of half-maximal effect
Method in brief: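 Cells: MDA-kb2 (MMTV-luc, AR and GR elements), 3,000/well, 5 hr settle. Added: nilutamide 3.0uM final, then compounds (15 conc.). Incubation: 16 hr, 37C, no CO2. Read-out: CellTiter-Fluor, 1 hr, fluorescence.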

[6] = qHTS assay to identify small molecule agonists of the estrogen receptor beta (ER-beta) signaling pathway - cell viability counter screen (AID 1259380); note: nearly all actives have a fitted effect of over 30% in size; note: potency is the fitted concentration of half-maximal effect
Method in brief: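 HEK293T ER-beta-UAS-bla; 2% CS-FBS; 6 hr pre-plate, 16 hr cpd at 37C/5% CO2; LiveBLAzer read first, then CellTiter-Glo 30 min RT, luminescence.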

[7] = qHTS assay to identify small molecule antagonists of the estrogen receptor beta (ER-beta) signaling pathway - cell viability counter screen (AID 1259382); note: series mostly up to about 92 µM; nearly all actives have a fitted effect of over 55% in size
Method in brief: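 Cells: ER-beta-UAS-bla HEK293T, 2,000/well, 2% CS-FBS, 6 hr settle. Cpd + E2 (1nM final), 16 hr, 37C/5% CO2. Bla FRET substrate 2 hr RT, then CellTiter-Glo 30 min RT, luminescence.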

[8] = qHTS assay to identify small molecule agonists or antagonists of the thyroid stimulating hormone receptor (TSHR) signaling pathway - wild type cell line counter screen (AID 1259384; calls by dose curve)
Method in brief: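 Wild-type Hek293 cells, 800/well, 18 h at 37C, then compound with Ro20-1724 for 30 min RT. cAMP by HTRF (cAMP-d2/anti-cAMP cryptate), 1 h RT, fluorescence read. 15 concentrations, triplicates.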

[9] = target: Thyrotropin receptor (Homo sapiens) (UniProt P16473); assay: qHTS assay to identify small molecule antagonists of the thyroid stimulating hormone receptor (TSHR) signaling pathway (AID 1259385; calls by dose curve; note: nearly all actives have a fitted effect of over 20% in size)
Method in brief: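 TSHR-HEK293 cells (800/well) plated 18 h, then compounds with Ro20-1724 and TSH at 1.5 ng/mL final, 30 min at room temperature. cAMP quantified by HTRF (cAMP-d2/anti-cAMP-cryptate, 1 h); 15 concentrations in triplicate.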

[10] = qHTS assay to identify small molecule agonists of the estrogen receptor alpha (ER-alpha) signaling pathway in the presence of an antagonist - cell viability counter screen (AID 1259386);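 note: series mostly up to about 92 µM; cells exposed to compounds for 22 h at 37 °C before the viability read; nearly all actives have a fitted effect of over 30% in size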
Method in brief: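 VM7Luc4E2, stripped-serum pre-culture 5 d; 24hr plating; +ICI-182,780 10.0nM final; cpds 15 conc, 22hr, 37C/5% CO2; CellTiter-Fluor added at 21hr, fluorescence 1hr later.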

[11] = target: Progesterone receptor (Homo sapiens) (UniProt P06401); assay: qHTS assay to identify small molecule antagonists of the progesterone receptor (PR) signaling pathway (AID 1346795; active = well fitted inhibition curve with a large enough effect in the signal ratio in the repeat runs, not every such curve was filed as active; the % refers to the signal ratio; note: potency is the fitted concentration of half-maximal effect)
Method in brief: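 HEK293T PR-UAS-bla reporter cells in charcoal-stripped serum (2%) received compound after a 6 hr settling period, followed by R5020 agonist at 1 nM final; 16 hr incubation preceded the FRET substrate step and fluorescence measurement.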

[12] = qHTS assay to identify small molecule antagonists of the progesterone receptor (PR) signaling pathway - cell viability counter screen (AID 1346798); note: series mostly up to about 92 µM; nearly all actives have a fitted effect of over 50% in size
Method in brief: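 Same-well multiplex: after 16 hr at 37C with compound and R5020 stimulation, HEK293T cells carrying a UAS-bla reporter received LiveBLAzer substrate (2 hr RT), then CellTiter-Glo (30 min RT) for luminescent viability.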

[13] = qHTS assay to identify small molecule agonists of the progesterone receptor (PR) signaling pathway - cell viability counter screen (AID 1346799; calls by dose curve; note: nearly all actives have a fitted effect of over 45% in size)
Method in brief: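 Counter screen for cytotoxicity: compound-treated PR-UAS-bla HEK293T cells (16 hr, 37C, 5% CO2) were assayed with CellTiter-Glo, luminescence measured after 30 min at room temperature.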

[14] = qHTS assay to identify small molecule antagonists of the TGF-beta/Smad signaling pathway - cell viability counter screen (AID 1346824); note: nearly all actives have a fitted effect of over 50% in size
Method in brief: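 SBE-bla HEK 293T cells, incubated overnight, then compound plus 0.25 ng/mL TGF-beta1 (stock added) for 5 hr at 37 C. Viability was read in the same wells by CellTiter-Glo luminescence after 30 min at room temperature.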

[15] = qHTS assay to identify small molecule agonists of the TGF-beta/Smad signaling pathway - cell viability counter screen (AID 1346829); note: top concentration of the series differs between compounds; nearly all actives have a fitted effect of over 45% in size
Method in brief: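 Tox21 qHTS format: SBE-bla HEK 293T cells treated with DMSO-dissolved compounds for 5 hr; CellTiter-Glo luminescence after 30 min at room temperature.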

[16] = qHTS assay to identify small molecule agonists of the TGF-beta/Smad signaling pathway (AID 1346859; active = well fitted activation curve with a large enough effect in the signal ratio in the repeat runs, not every such curve was filed as active; the % refers to the signal ratio; note: series mostly up to about 77 µM)
Method in brief: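 Smad-responsive beta-lactamase reporter cells (HEK 293T) received compounds from DMSO stocks after overnight attachment, were incubated 5 hr, then treated 2 hr with FRET substrate before dual-emission fluorescence measurement (405 nm excitation).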

[17] = target: Thyrotropin-releasing hormone receptor (Homo sapiens) (UniProt P34981); assay: qHTS assay to identify small molecule antagonists of the thyrotropin-releasing hormone receptor (TRHR) signaling pathway (AID 1346877; active = well fitted inhibition curve with a large enough effect in the repeat runs, not every such curve was filed as active; note: series mostly up to about 51 µM)
Method in brief: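 Intracellular calcium fluorescence, read kinetically every second over 3 min, reports TRH-evoked signalling in HEK293 cells carrying TRHR. Test compounds were added 5 min ahead of a 1 nM TRH challenge.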

[18] = target: Androgen receptor (Homo sapiens) (UniProt P10275); assay: qHTS assay to identify small molecule agonists of the androgen receptor (AR) signaling pathway in the presence of an antagonist (AID 1259381; calls by dose curve; note: nearly all actives have a fitted effect of over 15% in size)
Method in brief: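 MDA-kb2 cells, 3,000/well, rested 5hr at 37C/0% CO2 → nilutamide 3.0uM final or buffer → compounds, 15 conc. → 16hr at 37C → ONE-Glo, 30min RT → luminescence.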

[19] = target: Estrogen receptor (Homo sapiens) (UniProt P03372); assay: qHTS assay to identify small molecule agonists of the estrogen receptor alpha (ER-alpha) signaling pathway in the presence of an antagonist (AID 1259383; calls by dose curve; note: top concentration of the series differs between compounds; nearly all actives have a fitted effect of over 15% in size)
Method in brief: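 VM7Luc4E2, endog. ER-alpha + 4×ERE-luc; charcoal-stripped FBS, phenol red-free, 5 d; 24hr plating; +10.0nM ICI-182,780 (final); cpds 15 conc, 22hr, 37C/5% CO2; ONE-Glo luminescence.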

[20] = target: Progesterone receptor (Homo sapiens) (UniProt P06401); assay: qHTS assay to identify small molecule agonists of the progesterone receptor (PR) signaling pathway (AID 1346784; calls by dose curve; note: nearly all actives have a fitted effect of over 30% in size; note: potency is the fitted concentration of half-maximal effect)
Method in brief: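 Agonist mode, quantitative HTS format in a HEK 293T line expressing a UAS-controlled beta-lactamase reporter; 16 hr compound exposure at 37C in 2% charcoal-stripped FBS, then LiveBLAzer B/G FRET fluorescence.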

Measured: Potency

Sequence of Thyrotropin-releasing hormone receptor (Homo sapiens) (P34981 whole entry, looked up): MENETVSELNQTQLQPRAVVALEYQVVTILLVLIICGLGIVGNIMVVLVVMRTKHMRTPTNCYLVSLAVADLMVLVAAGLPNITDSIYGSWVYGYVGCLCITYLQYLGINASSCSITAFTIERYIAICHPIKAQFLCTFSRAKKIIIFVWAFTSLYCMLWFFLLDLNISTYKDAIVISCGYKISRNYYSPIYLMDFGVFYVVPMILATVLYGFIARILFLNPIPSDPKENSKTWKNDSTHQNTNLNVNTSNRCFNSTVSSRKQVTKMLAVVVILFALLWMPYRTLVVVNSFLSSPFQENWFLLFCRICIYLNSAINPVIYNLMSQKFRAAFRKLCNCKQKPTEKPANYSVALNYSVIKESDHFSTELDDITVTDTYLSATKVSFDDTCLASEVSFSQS
Sequence of Estrogen receptor (Homo sapiens) (P03372 whole entry, looked up): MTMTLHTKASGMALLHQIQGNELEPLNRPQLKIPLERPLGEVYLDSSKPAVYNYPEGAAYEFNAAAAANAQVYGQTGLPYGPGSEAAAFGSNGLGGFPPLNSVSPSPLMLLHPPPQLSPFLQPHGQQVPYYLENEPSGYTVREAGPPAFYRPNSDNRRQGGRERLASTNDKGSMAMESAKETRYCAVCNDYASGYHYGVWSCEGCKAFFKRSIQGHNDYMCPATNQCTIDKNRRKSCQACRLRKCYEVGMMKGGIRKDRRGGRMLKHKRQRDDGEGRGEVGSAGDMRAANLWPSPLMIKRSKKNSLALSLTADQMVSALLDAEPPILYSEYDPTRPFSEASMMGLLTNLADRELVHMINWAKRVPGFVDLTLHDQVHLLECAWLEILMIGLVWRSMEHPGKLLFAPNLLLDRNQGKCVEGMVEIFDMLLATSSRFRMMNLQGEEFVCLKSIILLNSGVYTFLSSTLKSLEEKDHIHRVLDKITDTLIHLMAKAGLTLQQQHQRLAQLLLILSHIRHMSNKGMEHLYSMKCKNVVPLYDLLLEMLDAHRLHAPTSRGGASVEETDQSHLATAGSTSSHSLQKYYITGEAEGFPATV
Sequence of Thyrotropin receptor (Homo sapiens) (P16473 whole entry, looked up): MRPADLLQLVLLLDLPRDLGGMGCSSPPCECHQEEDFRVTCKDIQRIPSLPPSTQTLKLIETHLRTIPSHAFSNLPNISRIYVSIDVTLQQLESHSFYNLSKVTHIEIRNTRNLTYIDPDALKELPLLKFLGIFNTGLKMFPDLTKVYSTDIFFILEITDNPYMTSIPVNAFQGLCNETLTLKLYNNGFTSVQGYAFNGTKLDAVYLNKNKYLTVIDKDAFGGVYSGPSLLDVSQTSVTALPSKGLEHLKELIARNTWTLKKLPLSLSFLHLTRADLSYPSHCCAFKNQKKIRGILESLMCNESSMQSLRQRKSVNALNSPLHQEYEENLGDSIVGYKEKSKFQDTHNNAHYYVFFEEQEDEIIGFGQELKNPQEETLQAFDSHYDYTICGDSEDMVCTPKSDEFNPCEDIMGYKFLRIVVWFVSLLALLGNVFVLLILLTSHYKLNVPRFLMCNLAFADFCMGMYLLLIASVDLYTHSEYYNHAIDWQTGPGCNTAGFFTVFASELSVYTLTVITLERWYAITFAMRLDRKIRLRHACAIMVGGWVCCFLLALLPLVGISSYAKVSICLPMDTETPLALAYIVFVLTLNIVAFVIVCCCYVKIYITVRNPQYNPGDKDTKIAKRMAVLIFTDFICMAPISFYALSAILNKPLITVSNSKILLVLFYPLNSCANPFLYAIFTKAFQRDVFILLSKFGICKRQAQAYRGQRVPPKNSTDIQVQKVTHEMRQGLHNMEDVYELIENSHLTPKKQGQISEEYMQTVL
Sequence of Estrogen receptor beta (Homo sapiens) (Q92731 whole entry, looked up): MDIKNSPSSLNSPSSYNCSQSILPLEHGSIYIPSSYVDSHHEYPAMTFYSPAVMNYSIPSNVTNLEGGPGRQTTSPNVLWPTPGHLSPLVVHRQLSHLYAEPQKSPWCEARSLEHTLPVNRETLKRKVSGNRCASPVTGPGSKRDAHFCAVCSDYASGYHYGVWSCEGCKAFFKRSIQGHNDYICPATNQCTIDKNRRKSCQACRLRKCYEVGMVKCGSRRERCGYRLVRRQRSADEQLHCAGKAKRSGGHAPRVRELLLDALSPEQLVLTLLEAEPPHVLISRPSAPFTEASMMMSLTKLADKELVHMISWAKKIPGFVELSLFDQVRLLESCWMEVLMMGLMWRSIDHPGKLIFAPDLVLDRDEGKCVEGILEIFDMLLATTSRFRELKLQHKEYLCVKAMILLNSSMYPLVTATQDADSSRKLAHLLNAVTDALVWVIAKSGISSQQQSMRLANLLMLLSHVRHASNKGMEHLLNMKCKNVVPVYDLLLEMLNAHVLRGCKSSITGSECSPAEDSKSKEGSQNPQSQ
Sequence of Progesterone receptor (Homo sapiens) (P06401 whole entry, looked up): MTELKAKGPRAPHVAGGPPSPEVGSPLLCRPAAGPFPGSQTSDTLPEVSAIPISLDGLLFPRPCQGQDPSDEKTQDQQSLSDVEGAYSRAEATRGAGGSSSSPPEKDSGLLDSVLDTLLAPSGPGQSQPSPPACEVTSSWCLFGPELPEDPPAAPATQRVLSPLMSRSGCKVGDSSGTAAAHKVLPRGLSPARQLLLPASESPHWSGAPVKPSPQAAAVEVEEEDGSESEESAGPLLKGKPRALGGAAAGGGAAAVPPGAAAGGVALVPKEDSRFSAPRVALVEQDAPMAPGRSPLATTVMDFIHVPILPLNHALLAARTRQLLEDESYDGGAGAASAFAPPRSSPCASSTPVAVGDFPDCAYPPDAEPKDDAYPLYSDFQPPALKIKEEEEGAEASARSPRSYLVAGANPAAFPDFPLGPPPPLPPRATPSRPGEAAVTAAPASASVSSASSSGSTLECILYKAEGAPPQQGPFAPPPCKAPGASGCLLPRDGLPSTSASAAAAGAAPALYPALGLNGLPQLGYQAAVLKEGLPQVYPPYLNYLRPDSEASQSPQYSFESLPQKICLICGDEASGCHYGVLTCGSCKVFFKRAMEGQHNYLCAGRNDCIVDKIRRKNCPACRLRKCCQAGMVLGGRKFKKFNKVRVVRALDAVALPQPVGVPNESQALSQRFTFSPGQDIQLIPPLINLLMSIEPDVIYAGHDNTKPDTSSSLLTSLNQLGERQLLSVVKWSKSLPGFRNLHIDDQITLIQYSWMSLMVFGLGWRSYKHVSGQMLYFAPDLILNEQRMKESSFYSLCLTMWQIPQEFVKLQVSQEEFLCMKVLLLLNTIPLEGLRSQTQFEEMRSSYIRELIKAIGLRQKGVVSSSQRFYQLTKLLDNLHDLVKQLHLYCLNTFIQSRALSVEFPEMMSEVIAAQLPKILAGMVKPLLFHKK
Sequence of Androgen receptor (Homo sapiens) (P10275 whole entry, looked up): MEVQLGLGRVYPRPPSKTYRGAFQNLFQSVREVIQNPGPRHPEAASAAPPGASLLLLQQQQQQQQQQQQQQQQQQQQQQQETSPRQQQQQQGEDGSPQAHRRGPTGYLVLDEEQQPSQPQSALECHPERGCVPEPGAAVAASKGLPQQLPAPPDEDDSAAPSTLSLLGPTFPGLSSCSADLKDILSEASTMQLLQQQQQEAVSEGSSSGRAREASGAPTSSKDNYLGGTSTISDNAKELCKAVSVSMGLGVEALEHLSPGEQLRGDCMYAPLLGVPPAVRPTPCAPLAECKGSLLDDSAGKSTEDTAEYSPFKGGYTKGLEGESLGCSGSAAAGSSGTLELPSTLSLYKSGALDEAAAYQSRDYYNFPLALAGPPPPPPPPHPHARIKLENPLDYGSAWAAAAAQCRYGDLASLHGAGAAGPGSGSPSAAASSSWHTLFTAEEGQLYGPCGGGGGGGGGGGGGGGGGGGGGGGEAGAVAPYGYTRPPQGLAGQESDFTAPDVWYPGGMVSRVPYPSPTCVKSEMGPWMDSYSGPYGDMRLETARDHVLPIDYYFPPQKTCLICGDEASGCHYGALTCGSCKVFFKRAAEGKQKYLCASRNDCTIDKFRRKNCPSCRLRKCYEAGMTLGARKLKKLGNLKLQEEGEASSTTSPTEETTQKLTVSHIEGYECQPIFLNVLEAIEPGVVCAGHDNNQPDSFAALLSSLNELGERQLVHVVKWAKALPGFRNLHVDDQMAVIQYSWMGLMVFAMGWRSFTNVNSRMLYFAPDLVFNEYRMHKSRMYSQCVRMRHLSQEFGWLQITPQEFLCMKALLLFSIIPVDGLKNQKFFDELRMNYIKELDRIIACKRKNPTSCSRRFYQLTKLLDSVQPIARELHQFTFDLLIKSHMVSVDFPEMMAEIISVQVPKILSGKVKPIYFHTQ

CCCCCCCCCI
not listed: [18] | [19] | [20]
inactive: all other assays above

O=C1c2ccccc2C(=O)C1c1ccc(Br)cc1
not listed: [10] | [11] | [13] | [17]
inactive: all other assays above

C=C(C)C(=O)OCCOCCOC(=O)C(=C)C
not listed: [8] | [9] | [10] | [11] | [18]
inactive: all other assays above

Nc1cccc2c1CN(C1CCC(=O)NC1=O)C2=O (stereo not drawn)
not listed: [17] | [18]
inactive: all other assays above

c1ccc2sc(SN(C3CCCCC3)C3CCCCC3)nc2c1
not listed: [11] | [17] | [18]
inactive: all other assays above

Cc1[nH]cnc1CN1CCc2c(c3ccccc3n2C)C1=O
not listed: [11] | [13] | [17] | [18] | [19]
inactive: all other assays above

COc1cc(C(=O)NCCCCCC(=O)O)cc(OC)c1OC
not listed: [17] | [18]
inactive: all other assays above

CCCCCCCCN
not listed: [17] | [18] | [19]
inactive: all other assays above

CC(C)(C)CC(=O)OCC(=O)[C@@]1(O)CC[C@H]2[C@@H]3CCC4=CC(=O)C=C[C@]4(C)[C@H]3[C@@H](O)C[C@@]21C
active: [2] 6.68 µM | [4] 26.6 µM | [6] 8.41 µM | [11] 21.1 µM
not listed: [7] | [9] | [10] | [12] | [13] | [18]
inactive: all other assays above

C=C(C)C(=O)OCCCCCCCCCCCCC
not listed: [11] | [18]
inactive: all other assays above

CCC(=O)OC
inactive: all assays above

CC(=O)OCC(=O)NCCCOc1cccc(CN2CCCCC2)c1
not listed: [7] | [12] | [17] | [19]
inactive: all other assays above

CCCCN(CCCC)C(C(N)=O)c1ccc(OC)cc1 (stereo not drawn)
not listed: [8] | [9] | [13] | [17] | [18]
inactive: all other assays above

C[C@@H](O)[C@H]1C(=O)N2C(C(=O)O)=C([C@H]3CCCO3)S[C@H]12
not listed: [11] | [20]
inactive: all other assays above

CCCCC(CC)CN (stereo not drawn)
not listed: [17]
inactive: all other assays above

Cc1ccccc1S
not listed: [13] | [18]
inactive: all other assays above

CC(C)(C)C(=O)C(=O)O
not listed: [8] | [9] | [18]
inactive: all other assays above

CC=C(Cl)Cl
not listed: [7] | [18]
inactive: all other assays above

CC(=O)Nc1cc(S(=O)(=O)O)cc2cc(S(=O)(=O)O)c(N=Nc3ccccc3)c(O)c12
active: [5] 27.3 µM
not listed: [7] | [8] | [9] | [10] | [11] | [18] | [20]
inactive: all other assays above

CCOC(=O)c1ccc(C#Cc2ccc3c(c2)C(C)(C)CCS3)nc1
not listed: [10] | [11] | [12] | [13] | [16] | [18] | [19] | [20]
inactive: all other assays above

CCc1ccccc1
not listed: [11] | [18] | [19] | [20]
inactive: all other assays above

O=C1NCCN1CCO
not listed: [8] | [9] | [17] | [18] | [19]
inactive: all other assays above

CC1(C)O[C@@H]2C[C@H]3[C@@H]4C[C@H](F)C5=CC(=O)C=C[C@]5(C)[C@H]4[C@@H](O)C[C@]3(C)[C@]2(C(=O)CO)O1
active: [20] 0.0119 µM
not listed: [16] | [17] | [18]
inactive: all other assays above

Cc1ccc(CO)cc1
active: [20] 17.4 µM
not listed: [11] | [13] | [18]
inactive: all other assays above

c1ccc2c(c1)CCc1ccccc1N2
not listed: [11] | [13] | [18] | [19]
inactive: all other assays above

COc1ncnc(NS(=O)(=O)c2ccc(N)cc2)c1OC
not listed: [8] | [9] | [13] | [18]
inactive: all other assays above

CC1=C(CC=O)C(C)(C)CCC1
not listed: [10] | [13] | [17] | [18] | [19]
inactive: all other assays above

O[C@@H]1CO[C@H]2[C@@H]1OC[C@@H]2O
not listed: [18] | [19]
inactive: all other assays above

CCn1cc(C(=O)O)c(=O)c2cc(F)c(N3CCNCC3)cc21
not listed: [17] | [18]
inactive: all other assays above

O=C(Cn1ccnc1[N+](=O)[O-])NCCO
inactive: all assays above

CC(C)=CCC/C(C)=C/CC/C(C)=C/CCC(=O)OC/C=C(\C)CCC=C(C)C
not listed: [18]
inactive: all other assays above

From PubChem BioAssay (Tox21)
